Measured values from PubChem BioAssay (NCATS).
Inconclusive results are not listed. Values without a mark were called inactive. The call rests on the fitted dose curve; in most records, active means well fitted inhibition curve with a large enough effect; inconclusive means small, poorly fitted or top-dose-only effect; inactive means flat fitted curve, though single readings scatter.

System: PC26
Assay: qHTS profiling for inhibitors of Plasmodium falciparum proliferation (AID 504749);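 further: 0% = DMSO vehicle and full inhibition = artemisinin control; nearly all actives have a fitted effect of over 60% in size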
Conditions: P. falciparum in erythrocytes, SYBR Green DNA, 72 h; series mostly up to 28.7 µM; activity, negative = inhibition: at the top concentration
In short: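 Infected RBCs, 0.3% parasitemia/2.5% Hct final; cpd 72 h, 37 C, 5% CO2; lysis buffer with saponin/triton/SYBR Green I, o/n RT dark; FI 485/535; norm. to artemisinin (0.29 uM) and DMSO.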

| Compound | activity, negative = inhibition |
| --- | --- |
| CCN(Cc1ccncc1)C(=O)C(CO)c1ccccc1 (stereo not drawn) | -2.39% |
| NC(=O)c1cn(Cc2c(F)cccc2F)nn1 | 8.72% |
| CCCCCN(CCCCC)C(=O)C(CCC(=O)O)NC(=O)c1ccc(Cl)c(Cl)c1 (stereo not drawn) | 4.31% |
| NC(Cc1ccc(Cl)cc1)C(=O)O (stereo not drawn) | 15.8% |
| CCCN(CCC)CCc1cccc2c1CC(=O)N2 | -2.44% |
| O=C(O)CN(CCOCCOCCN(CC(=O)O)CC(=O)O)CC(=O)O | 8.84% |
| CCN(CC)CCNC(=O)c1ccc(NC(C)=O)cc1 | 0.0265% |
| O=C(O)CCCCCCCC(=O)O | 6.66% |
| CC(=O)OCC1=C(C(=O)O)N2C(=O)[C@@H](NC(=O)Cc3cccs3)[C@H]2SC1 | -1.29% |
| CNC1(C)C2CCC(C2)C1(C)C (stereo not drawn) | -14.5% |
| Cc1scc2c1N(C(=O)CN1CCN(C)CC1)c1ccccc1NC2=O | -10.3% |
| CCCOc1ccccc1-c1nc2n[nH]nc2c(=O)[nH]1 | 6.03% |
| CC(C)NNC(=O)c1ccncc1 | -6.85% |
| Nc1c2c(nc3ccccc13)CCCC2O (stereo not drawn) | -6.37% |
| NC(=O)c1ncn([C@@H]2O[C@H](CO)[C@@H](O)[C@H]2O)c1O | 3.24% |
| Cc1nc2c([nH]1)c(=O)n(C)c(=O)n2Cc1ccco1 | -7.18% |
| Cc1cc(C)c(/C=C2\C(=O)Nc3ccccc32)[nH]1 | -0.831% |
| CCn1cc(C(=O)O)c(=O)c2cc3c(cc21)OCO3 | -6.88% |
| CC(=O)Nc1nnc(S(N)(=O)=O)s1 | -0.0472% |
| FC(F)(F)c1ccccc1-n1ccnc1 | 12% |
| CCCCOCCOCCOCc1cc2c(cc1CCC)OCO2 | -0.0637% |
| CCN1CCc2nc(N)oc2CC1 | -1.01% |
| O=C(CCNNC(=O)c1ccncc1)NCc1ccccc1 | -0.398% |
